Measured values taken from PubChem BioAssay AID1159580 (chemical genetic matrix, 2015).
“And” between values parts separate entries of the source, which are not always exact repeats. Equal entries are not always repeated. The campaign covered roughly 5,500 compounds. About 2,000 (36%) were called active. Another 18% or so got no clear call; they are omitted. Rule as the data show it: active = normalized growth mostly below about 0.91 (no sharp cut-off); inconclusive = no clear call, values can overlap the other calls; inactive = mostly above about 0.92. This is one part of the list.

Assay: chemical genetic growth profiling, strain panel (AID 1159580);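 also: tested at 20 µM; growth read once vehicle control cultures reached saturation at 30 °C; 1 = growth at the plate median or of vehicle wells; lower values mean less growth of the strain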
Conditions: S. cerevisiae deletion strains, growth OD

Measured: normalized growth

O=C(O)c1nc2cc(Cl)c(Cl)cc2[nH]c1=O
inactive: locus YAL013W, strain DEP1, stronger effect = lower value 1.02 | locus YAL021C, strain ccr4, stronger effect = lower value 0.995 | locus YAL026C, strain drs2, stronger effect = lower value 1.03 | locus YAL030W, strain snc1, stronger effect = lower value 1.01 | locus YBL061C, strain skt5, stronger effect = lower value 1.01 | locus YBR009C, strain hhf1, stronger effect = lower value 1.04 | locus YBR021W, strain FUR4, stronger effect = lower value 1.02 | locus YBR023C, strain chs3, stronger effect = lower value 1.03 | locus YBR171W, strain sec66, stronger effect = lower value 1.04 | locus YBR229C, strain ROT2, stronger effect = lower value 1.01 | locus YBR231C, strain swc5, stronger effect = lower value 1.02 | locus YBR279W, strain paf1, stronger effect = lower value 1.01 | locus YCL011C, strain gbp2, stronger effect = lower value 1.02 | locus YCL016C, strain dcc1, stronger effect = lower value 1.01 | locus YCL029C, strain bik1, stronger effect = lower value 0.99 | locus YCL061C, strain MRC1, stronger effect = lower value 1.03 | locus YCL069W, strain vba3, stronger effect = lower value 1.01 | locus YCR088W, strain abp1, stronger effect = lower value 1.01 | locus YDL005C, strain med2, stronger effect = lower value 1.02 | locus YDL035C, strain GPR1, stronger effect = lower value 1.01 | locus YDL040C, strain nat1, stronger effect = lower value 0.995 | locus YDL074C, strain BRE1, stronger effect = lower value 1.03 | locus YDL101C, strain DUN1, stronger effect = lower value 1.02 | locus YDL134C, strain PPH21, stronger effect = lower value 1 | locus YDL185W, strain tfp1, stronger effect = lower value 0.956 | locus YDL192W, strain arf1, stronger effect = lower value 0.993 | locus YDR001C, strain nth1, stronger effect = lower value 1.01 | locus YDR069C, strain doa4, stronger effect = lower value 1.04 | locus YDR101C, strain arx1, stronger effect = lower value 1.01 | locus YDR137W, strain rgp1, stronger effect = lower value 0.974 | locus YDR150W, strain NUM1, stronger effect = lower value 0.978 | locus YDR159W, strain sac3, stronger effect = lower value 1.01 | locus YDR162C, strain NBP2, stronger effect = lower value 1.03 | locus YDR195W, strain ref2 1.04 | locus YDR297W, strain sur2, stronger effect = lower value 1.01 | locus YDR318W, strain mcm21, stronger effect = lower value 0.994 | locus YDR334W, strain swr1, stronger effect = lower value 1.02 | locus YDR335W, strain msn5, stronger effect = lower value 1.02 | locus YDR388W, stronger effect = lower value 1.01 | locus YDR392W, strain spt3, stronger effect = lower value 0.968 | locus YDR502C, strain sam2, stronger effect = lower value 1.01 | locus YEL003W, strain gim4, stronger effect = lower value 1.03 | locus YEL037C, strain rad23, stronger effect = lower value 1.02 | locus YEL061C, strain CIN8 (second series), stronger effect = lower value 1.02 | locus YEL061C, strain CIN8, stronger effect = lower value 0.998 | locus YER015W, strain faa2, stronger effect = lower value 1.01 | locus YER016W, strain bim1, stronger effect = lower value 1.01 | locus YER110C, stronger effect = lower value 0.992 | locus YER111C, strain swi4, stronger effect = lower value 1.03 | locus YER155C, strain BEM2 (second series), stronger effect = lower value 1.03 | locus YER155C, strain BEM2, stronger effect = lower value 0.996 | locus YER167W, strain BCK2, stronger effect = lower value 1 | locus YFR010W, strain ubp6, stronger effect = lower value 1.03 | locus YGL078C, strain dbp3, stronger effect = lower value 0.992 | locus YGL086W, strain mad1, stronger effect = lower value 0.979 | locus YGL167C, strain pmr1, stronger effect = lower value 1.01 | locus YGL173C, strain kem1, stronger effect = lower value 1.02 | locus YGL227W, strain vid30, stronger effect = lower value 1.02 | locus YGL240W, strain doc1, stronger effect = lower value 1.03 | locus YGL248W, strain PDE1, stronger effect = lower value 1.01 | locus YGL253W, strain hxk2, stronger effect = lower value 1.03 | locus YGR078C, strain PAC10, stronger effect = lower value 1.03 | locus YGR135W, strain pre9, stronger effect = lower value 1.02 | locus YGR229C, strain SMI1, stronger effect = lower value 1.07 | locus YGR252W, strain gcn5, stronger effect = lower value 1 | locus YHR013C, strain ard1, stronger effect = lower value 0.994 | locus YHR027C, strain rpn1, stronger effect = lower value 1.02 | locus YHR030C, strain SLT2, stronger effect = lower value 0.995 and 0.994 | locus YHR079C, strain IRE1 (second series), stronger effect = lower value 0.997 | locus YHR079C, strain IRE1, stronger effect = lower value 0.999 | locus YHR094C, strain hxt1, stronger effect = lower value 0.983 | locus YHR129C, strain ARP1, stronger effect = lower value 1.01 | locus YHR142W, strain chs7, stronger effect = lower value 0.984 | locus YHR200W, strain rpn10, stronger effect = lower value 0.99 | locus YIL066C, strain RNR3, stronger effect = lower value 1 | locus YIL073C, strain SPO22, stronger effect = lower value 0.946 | locus YIR030C, strain dcg1, stronger effect = lower value 0.992 | locus YJL092W, strain hpr5, stronger effect = lower value 1.02 | locus YJL095W, strain BCK1 (second series), stronger effect = lower value 1 | locus YJL095W, strain BCK1, stronger effect = lower value 1.05 and 0.986 | locus YJL115W, strain asf1, stronger effect = lower value 1.02 | locus YJL129C, strain trk1, stronger effect = lower value 1.01 | locus YJL134W, strain LCB3, stronger effect = lower value 0.994 | locus YJL154C, strain vps35, stronger effect = lower value 1 | locus YJL164C, strain tpk1, stronger effect = lower value 0.999 | locus YJL166W, strain qcr8, stronger effect = lower value 1.02 | locus YJL168C, strain set2, stronger effect = lower value 1.01 | locus YJL187C, strain SWE1 (second series), stronger effect = lower value 1.01 | locus YJL187C, strain SWE1, stronger effect = lower value 1.02 | locus YJR043C, strain POL32, stronger effect = lower value 1.02 | locus YJR066W, strain TOR1, stronger effect = lower value 0.985
